In PubChem BioAssay (NCATS):
Records with an inconclusive call do not appear. The source made the active and inactive calls. The call rests on the fitted dose curve; in most records, active means well fitted curve in the direction sought with a large enough effect; inconclusive means small, poorly fitted or top-dose-only effect, or another doubt; inactive means no such curve, though single readings can be large; an effect the other way counts as inactive or inconclusive. Where a SMILES comes first, the peptide text is derived from it. Bridges are numbered along the chain shown (N, C = ends). [ ]: non-standard residue; d: D form. The star is where a group is joined. X1 = CCC(C)C(N)C1=NC(C(=O)*)CS1; dOrn = NCCC[C@@H](N)C(=O)O

Assays:
[1] = molecular target: Glutathione peroxidase 1 (Homo sapiens) (UniProt P07203); assay: Primary qHTS Assay for Inhibitors of Recombinant Selenoprotein Glutathione Peroxidase 1 (GPX1) (AID 1845191); further: nearly all actives have a fitted effect of over 65% in size; on activity, negative = inhibition: on the % scale 0 is the no-effect control and ±100 the full control effect
In short: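 GR-coupled readout: NADPH consumption tracked by fluorescence, ex 340/em 450 nm, at t=0 and after 15 min at RT. Final mix 10 nM GPX1, 1 mM GSH, 0.5 mM CHP, 0.5 mM NADPH, 100 nM GR, 0.01% BSA, following 30 min enzyme–compound preincubation.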

[2] = molecular target: Phospholipid hydroperoxide glutathione peroxidase GPX4 (Homo sapiens) (UniProt P36969); assay: Primary qHTS Assay for Inhibitors of Recombinant Selenoprotein Glutathione Peroxidase 4 (GPX4) (AID 1845192); further: nearly all actives have a fitted effect of over 65% in size; on activity change, negative = inhibition: series mostly up to about 50 µM; on the % scale 0 is the no-effect control and ±100 the full control effect
In short: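 Steps: GPX4 plus compound, 30 min RT; add GR/GSH/NADPH master mix; start with cumene hydroperoxide; read 340/450 nm fluorescence at 0 and 15 min. Finals were 200 nM GPX4, 1 mM GSH, 0.5 mM CHP, 0.5 mM NADPH, 100 nM GR.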

[3] = molecular target: Luciferin 4-monooxygenase (Photinus pyralis) (UniProt P08659); assay: Primary firefly luciferase (FLuc) qHTS assay for identification of artifact compounds. (AID 1845220); further: nearly all actives have a fitted effect of over 60% in size;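 on activity change, negative = inhibition: series mostly up to about 54 µM; plate controls were DMSO vehicle for no effect and no enzyme for full effect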
In short: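 D-luciferin and ATP (10 uM each, final) in Tris acetate buffer pH 7.6 were incubated with compounds for 15 min at room temperature. The reaction was started with 10 nM Photinus pyralis luciferase and luminescence read after 5 min. Percent inhibition was fitted to a 4-parameter Hill equation.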

[4] = Primary fluorescence-based thiol-reactive (MSTI) qHTS assay for identification of artifact compounds. (AID 1845221); further: nearly all actives have a fitted effect of over 65% in size; further: potency means the concentration at half of the fitted maximal effect;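 on activity change, negative = thiol reactive: series mostly up to about 54 µM; thiol-reactive compounds lower the probe fluorescence signal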
In short: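 In PBS pH 7.4 with 2% DMSO, each compound met 4 uM MSTI for one hour at ambient temperature, shielded from light, before fluorescence detection.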

[5] = tested on: Nanoluciferase (engineered Oplophorus gracilirostris luciferase); assay: Primary Nanoluciferase (NLuc) qHTS assay for identification of artifact compounds. (AID 1845222);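 further: series mostly up to about 54 µM; 0% = DMSO and -100% = no enzyme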
In short: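 Diluted conditioned medium from NLuc-expressing S16 cells treated with compounds for 15 min at room temperature, then Nano-Glo substrate added; luminescence read after 5 min. Percent inhibition versus no-enzyme and DMSO controls fitted to 4-parameter Hill equation.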

Chain of Glutathione peroxidase 1 (Homo sapiens) (P07203 whole entry, looked up): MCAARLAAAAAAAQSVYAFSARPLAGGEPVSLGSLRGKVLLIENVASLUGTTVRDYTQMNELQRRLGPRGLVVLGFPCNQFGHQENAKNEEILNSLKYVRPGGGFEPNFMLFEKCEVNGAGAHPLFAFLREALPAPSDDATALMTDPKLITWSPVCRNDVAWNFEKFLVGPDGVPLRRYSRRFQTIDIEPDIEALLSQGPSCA
Chain of Phospholipid hydroperoxide glutathione peroxidase GPX4 (Homo sapiens) (P36969 whole entry, looked up): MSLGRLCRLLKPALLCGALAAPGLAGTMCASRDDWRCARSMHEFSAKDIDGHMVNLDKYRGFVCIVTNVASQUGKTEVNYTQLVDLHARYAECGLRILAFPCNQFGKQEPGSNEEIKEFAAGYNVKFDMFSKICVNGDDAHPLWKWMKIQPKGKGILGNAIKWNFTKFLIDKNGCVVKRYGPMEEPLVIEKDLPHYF

COc1cc(/C=C/C(=O)O[C@H]2[C@H](OC(=O)/C=C/c3cc(OC)c(O)c(OC)c3)O[C@H](CO[C@@H]3O[C@H](CO)[C@@H](O)[C@H](O)[C@H]3O)[C@@H](O)[C@@H]2O)ccc1O
inactive: Potency [1] | Potency [2] | Potency [3] | Potency [4] | Potency [5]

C[C@]12CC[C@@H]3c4ccc(O[C@@H]5O[C@H](C(=O)O)[C@@H](O)[C@H](O)[C@H]5O)cc4CC[C@H]3[C@@H]1CCC2=O
inactive: Potency [1] | Potency [2] | Potency [3] | Potency [4] | Potency [5]

COc1cc([C@@H]2Oc3c(OC)cc(CCCO)cc3[C@@H]2CO[C@@H]2O[C@H](CO)[C@@H](O)[C@H](O)[C@H]2O)ccc1O
active: Potency [4] 4.12 µM
inactive: Potency [1] | Potency [2] | Potency [3] | Potency [5]

C=CC(C)(C)C1(CC2NC(=O)C3CCCN3C2=O)C(=O)Nc2cc3c(cc21)C=CC(C)(C)O3 (stereo not given)
inactive: Potency [1] | Potency [2] | Potency [3] | Potency [4] | Potency [5]

CC1CCC2(C(=O)OC3OC(CO)C(O)C(O)C3O)CCC3(C)C(=CCC4C5(C)CC(O)C(O)C(C)(C(=O)O)C5CCC43C)C2C1(C)O (stereo not given)
inactive: Potency [1] | Potency [2] | Potency [3] | Potency [4] | Potency [5]

COC(=O)C1=COC(O[C@@H]2O[C@H](CO)[C@@H](O)[C@H](O)[C@H]2O)/C(=C\COC(=O)c2ccc(OC3OC(CO)C(O)C(O)C3O)c(OC)c2)C1CC(=O)OCCc1ccc(O)cc1 (stereo not given in full)
inactive: Potency [1] | Potency [2] | outcome [3] inactive [at 11.6 µM] | activity change, negative = thiol reactive [4] 1.89% [at 11.5 µM] | activity, negative = inhibition [5] 4.63% [at 11.6 µM]

C=C1CCC[C@]2(C)C[C@]3(O)OC(=O)C(C)=C3C[C@@H]12
inactive: Potency [1] | Potency [2] | Potency [3] | Potency [4] | Potency [5]

C=C1C2(CCC(=O)OC2(C)C)CC(OC(=O)/C(C)=C/C)C2(C)C13OC14C(=O)OC(C)(C(=O)C12C(=O)OC4C)C3OC(C)=O (stereo not given)
inactive: Potency [1] | Potency [2] | Potency [3] | Potency [4] | Potency [5]

C/C(=C\CCC(C)(O)c1ccc(C)cc1)C(=O)O (stereo not given)
inactive: Potency [1] | Potency [2] | Potency [3] | Potency [4] | Potency [5]

CC1(C)O[C@@]2(C)CC[C@@H]1C[C@@H]2OC1OC(CO)C(O)C(O)C1O (stereo not given in full)
active: Potency [4] 7.36 µM
inactive: Potency [1] | Potency [2] | Potency [3] | Potency [5]

COc1ccc(/C=C/C(=O)O[C@H]2[C@@H]3C=CO[C@@H](O[C@@H]4O[C@H](CO)[C@@H](O)[C@H](O)[C@H]4O)[C@@H]3[C@@]3(CO)O[C@@H]23)cc1O
active: Potency [4] 11.6 µM
inactive: Potency [1] | Potency [2] | Potency [3] | Potency [5]

COC1CCCC/C(C)=C/C2C=C(C)C(C)C3C(CC(C)C)NC(=O)C23C(=O)C1 (stereo not given)
inactive: Potency [1] | Potency [2] | Potency [3] | Potency [4] | Potency [5]

CCC(C)C(N)C1=NC(C(=O)N[C@@H](CC(C)C)C(=O)N[C@H](CCC(=O)O)C(=O)N[C@H](C(=O)N[C@H]2CCCCNC(=O)[C@H](CC(N)=O)NC(=O)[C@@H](CC(=O)O)NC(=O)[C@H](Cc3cnc[nH]3)NC(=O)[C@@H](Cc3ccccc3)NC(=O)[C@H]([C@@H](C)CC)NC(=O)[C@@H](CCCN)NC2=O)[C@@H](C)CC)CS1 (stereo not given in full) (X1-L[dE]IK[dOrn]I[dF]H[dD]N; lactam 4-C)
inactive: Potency [1] | Potency [2] | Potency [3] | Potency [4] | Potency [5]

O=S(=O)(Nc1ccc(C(O)(C(F)(F)F)C(F)(F)F)cc1)c1cccs1
inactive: Potency [1] | Potency [2] | Potency [3] | Potency [4] | Potency [5]

CC1CCC2(C(=O)OC3OC(CO)C(O)C(O)C3O)CCC3(C(=O)O)C(=CCC4C5(C)CCC(OC6OC(C)C(O)C(O)C6O)C(C)(C)C5CCC43C)C2C1C (stereo not given)
inactive: Potency [1] | Potency [2] | Potency [3] | Potency [4] | Potency [5]

O=C(NCC(=O)N1CC[C@H](NC2CCC(O)(c3ccc(-c4ncccn4)cn3)CC2)C1)c1cccc(C(F)(F)F)c1 (stereo not given in full)
inactive: Potency [1] | Potency [2] | Potency [3] | Potency [4] | Potency [5]

C[C@@H]1CC[C@]2(C)C(C[C@@H](O)[C@H](O)[C@]23CO3)[C@@]1(C)CCc1ccoc1 (stereo not given in full)
inactive: Potency [1] | Potency [2] | Potency [3] | Potency [4] | Potency [5]

FC(F)(F)c1cc(C(F)(F)F)c2ccc3nc(-c4nnco4)cn3c2n1
inactive: Potency [1] | Potency [2] | Potency [3] | Potency [4] | Potency [5]

CC1CCC2(C(=O)OC3OC(COC4OC(CO)C(O)C(O)C4O)C(O)C(O)C3O)CCC3(C)C(=CCC4C5(C)CCC(O)C(C)(C(=O)O)C5CCC43C)C2C1(C)O (stereo not given)
inactive: Potency [1] | Potency [2] | activity change, negative = inhibition [3] -4.02% [at 11.6 µM] | activity change, negative = thiol reactive [4] 18.5% [at 11.5 µM] | activity, negative = inhibition [5] 3.18% [at 11.6 µM]

COC(=O)C1C(CC(C)=O)C=CC(O)C12Oc1cc(C)cc(O)c1C2=O (stereo not given)
active: Potency [4] 5.85 µM
inactive: Potency [1] | Potency [2] | Potency [3] | Potency [5]

C[C@H]1CC[C@@]2(OC1)O[C@H]1CC3C4CC=C5C[C@H](O)C[C@@H](O[C@@H]6O[C@@H](C)[C@H](O)[C@@H](O)[C@H]6O[C@@H]6O[C@@H](C)[C@H](O)[C@@H](O)[C@H]6O)[C@]5(C)C4CC[C@]3(C)[C@H]1[C@@H]2C (stereo not given in full)
inactive: Potency [1] | Potency [2] | Potency [3] | Potency [4] | Potency [5]
